Compounds with a hit are over-represented: about 3.7% of the library has one in this group of screens.
MLL AF4-AF9 inh = inhibitors of AF4 peptide binding to AF9, primary screen, biochemical, AlphaScreen, biotin-AF4 peptide, FLAG-AF9, single point; inhibition, % at 10 µM; 350,000 compounds, 0.47% hits;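 active = every replicate reaching a set inhibition limit, whatever the replicate mean, cut at about 25% in these data; inconclusive = mean inhibition reaches that limit but some replicates miss it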;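 also: 0% = plate neutral control median and 100% = total signal loss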
Target sequence (P42568 whole entry, looked up): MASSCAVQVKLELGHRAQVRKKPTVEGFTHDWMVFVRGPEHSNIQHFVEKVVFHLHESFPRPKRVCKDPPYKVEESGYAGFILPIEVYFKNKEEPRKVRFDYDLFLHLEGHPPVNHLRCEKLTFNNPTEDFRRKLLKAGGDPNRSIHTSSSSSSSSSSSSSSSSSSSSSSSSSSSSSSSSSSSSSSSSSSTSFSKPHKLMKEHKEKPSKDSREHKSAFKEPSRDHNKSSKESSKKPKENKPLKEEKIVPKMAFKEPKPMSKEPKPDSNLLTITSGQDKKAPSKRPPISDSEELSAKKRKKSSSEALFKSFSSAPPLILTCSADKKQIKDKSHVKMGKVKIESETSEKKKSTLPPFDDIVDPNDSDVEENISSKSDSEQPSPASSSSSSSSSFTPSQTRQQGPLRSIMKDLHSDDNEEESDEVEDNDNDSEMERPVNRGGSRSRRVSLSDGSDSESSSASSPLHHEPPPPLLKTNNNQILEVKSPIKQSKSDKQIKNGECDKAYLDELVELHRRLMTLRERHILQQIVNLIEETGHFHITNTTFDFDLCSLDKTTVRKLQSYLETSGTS
Wnt bcat act = Wnt/beta-catenin pathway activators, primary screen, cell-based, plate reader, single point; activation, % at 9.35 µM; 300,000 compounds, 1.2% hits; Wnt/beta-catenin reporter cell assay, activator; in the data active = activation above about 30%, passing the limit was not always enough; inconclusive = no clear call, values can overlap the other calls;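 also: 0% = neutral control wells and 100% = positive control wells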
Ecoli rRNA inh = reduced GFP signal of wild-type E. coli, primary screen, bacterial rRNA inhibitor project, GFP/RFP fluorescence, OD600, single point; GFP signal change (wild-type ribosome), % (concentration not given with the values); 350,000 compounds, 1.6% hits; E. coli WT GFP vs humanized-ribosome RFP mutants, 24 h; hits give low values; DMSO median 0, no signal -100; AID 720706, 2013;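 active = significant combined selectivity score with lowered wild-type GFP, culture density cut under 30%, mutant RFP and density less affected; inactive = any of these conditions unmet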
MITF act = activators of MITF-driven TRPM1 promoter reporter, primary screen, cell-based, SK-MEL-5, luciferase, single point; SK-MEL-5 TRPM1-promoter luciferase, 24 h; % of positive control, neutral wells = 0; activation, % at 12.5 µM; 300,000 compounds, 0.75% hits;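 active = mean activation of at least 80% with every replicate also reaching 80%; inconclusive = mean reaches 80% but some replicate falls short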;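 also: 0% = neutral control wells and 100% = parthenolide positive control wells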
esBAF inh = Bmi1 luciferase reporter increase in mESCs, primary screen, esBAF inhibitor project, mouse ES cells, Bmi1 luciferase knock-in, single point; 24 h; 100% = twice the neutral-well signal; 350,000 compounds, 2% hits; reporter increase, % at 12.5 µM; in the data active = activation above about 40%; inconclusive = no clear call, values can overlap the other calls;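 also: 0% = median of the plate's neutral control wells and 100% = double that signal; a rise in the Bmi1 reporter signal indicates esBAF inhibition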
The depositor's hits bear a star; ? = inconclusive; / = no result shown.

SMILES	MLL AF4-AF9 inh	Wnt bcat act	Ecoli rRNA inh	MITF act	esBAF inh
Cc1ccc(Sc2c(O)c3ccccc3n(C)c2=O)cc1	-3.8	-5.4	1.6	6.8	-5.9
O=C(CNC(=O)c1ccc(Cl)cc1)OCC(=O)c1ccccc1	-1.1	0.5	11.4	13.1	-1.1
CC(OC(=O)c1ccc(NC(=O)CC#N)cc1)C(=O)NC(=O)NC1CCCCC1 (stereo not drawn)	0.8	0.3	8.1	-8.5	1.6
c1ccc(CNc2c(C3CCNCC3)nc3scc(-c4ccccc4)n23)cc1	6.2	-1.5	-12.0	/	3.1
CCOc1ccc(Nc2cc(C)c3ccccc3n2)cc1	7.8	12.5	-39.1	?	46.4*
CC1=C(C(=O)N(C)C)CC(CC(=O)NC2CCCC2)C(=O)N1CCC1=CCCCC1 (stereo not drawn)	-14.8	7.5	/	/	48.8*
COCc1nc2ccccc2n1Cc1ccc(Br)cc1	/	/	/	19.4	49.6*
CC(C)C#Cc1ccc2c(c1)O[C@@H](CN(C)C(=O)C1CCCCC1)[C@H](C)CN([C@@H](C)CO)S2(=O)=O	/	/	-6.4	/	4.5
Cc1c(C(=O)NCCc2ccccc2)oc2ccccc12	-5.1	-0.3	-25.4	54.8	11.1
COc1ccc(CN(C)C[C@@H]2OCCCC[C@H](C)Oc3ccc(NS(=O)(=O)c4c(C)noc4C)cc3C(=O)N([C@@H](C)CO)C[C@@H]2C)cc1	/	/	-1.4	/	-3.9
Cc1ccc(-c2cc(C(=O)Nc3c(C)n(C)n(-c4ccccc4)c3=O)[nH]n2)c(O)c1C	-4.6	-0.2	-19.5*	5.8	/
COC(=O)C1CCCCN1C(=O)c1cc(COc2cccc3cccnc23)on1 (stereo not drawn)	-0.1	-5.4	-3.4	0.1	/
c1ccc2c(Nc3nnc(-c4ccncc4)s3)cccc2c1	/	/	/	?	55.0*
C=CCNc1ncnc2c1cnn2-c1cccc(C)c1	-3.3	26.1	-6.7	66.2	17.9
Cc1ccc(CN2CCN(C3CCCC3)C(CCO)C2)s1 (stereo not drawn)	-2.2	31.0*	15.2	8.5	-1.1
CC(C)(C)c1ccc(C2CC2C(=O)N/N=C\c2ccc[nH]2)cc1 (stereo not drawn)	15.1	-8.9	-12.4	-5.3	-52.4
C=CCn1cc(C(=O)NCc2ccco2)c(=O)c2cc(S(=O)(=O)N3CCCCCC3)ccc21	/	-6.5	/	-6.3	14.8
O=C(CSc1nnc(-c2ccco2)n1Cc1ccccc1)OC1CCCCC1	/	/	/	/	67.7*
CC(=O)COc1ccc2c(-c3ccccc3)cc(=O)oc2c1C	-3.7	-0.1	-17.9*	/	-8.7
COc1ccc(CCNC(=O)C2CC(c3ccccc3[N+](=O)[O-])=NO2)cc1 (stereo not drawn)	4.1	28.7	-1.7	55.7	45.4*
COc1cccc(CNC(=O)CNC(=S)N(Cc2ccccc2)Cc2ccccc2F)c1	-0.6	-2.1	-24.6	0.9	/
Cc1ccc(C(=O)NNC(=O)c2ccc3ccccc3c2)cc1	1.0	-0.9	-4.8	46.9	67.0*
COc1ccc(C)cc1S(=O)(=O)Nc1cccc(-c2ccc(N3CCCCCC3)nn2)c1	2.4	6.1	-1.7	13.7	?
COc1ccccc1Nc1ccc([N+](=O)[O-])cn1	3.8	6.9	12.1	24.9	19.1
Cc1cc(C(=O)COC(=O)c2ccc(O)cc2O)c(C)n1C(C)C	2.1	52.5*	-28.9	85.0*	61.1*
SMILES	MLL AF4-AF9 inh	Wnt bcat act	Ecoli rRNA inh	MITF act	esBAF inh
CC1CCCCC1NC(=O)c1ccc(S(=O)(=O)N2CCCC2)cc1 (stereo not drawn)	/	-1.7	/	-1.5	-0.9
COC(=O)C1CCCCN1C(=O)c1cc(COc2cccc3cnccc23)on1 (stereo not drawn)	1.1	-6.2	-31.0*	-2.0	-25.4
O=C1NC(c2cccc(C(F)(F)F)c2)c2c(-c3ccccc3)n[nH]c21 (stereo not drawn)	/	-3.1	-11.6	/	/
Cc1cc(N)n2ncc(-c3ccc(F)cc3)c2n1	/	/	/	73.5	57.6*
Cc1c2cnn(CC(=O)O)c(=O)c2c(C)n1Cc1ccccc1	-7.1	-5.1	-4.8	/	-1.2
CNC(=O)C(=O)Nc1ccc2c(c1)N(S(=O)(=O)c1cccs1)CCC2	-20.8	-0.7	-1.7	2.2	0.6
COc1ccc(NC(=O)CSc2nc3ccccc3c(=O)n2CCCN2CCC(C)CC2)c(OC)c1	3.0	0.3	-9.5	18.7	-4.4
NC(=O)NC[C@@H]1CC[C@@H](Cc2ccc(-c3ccccc3)cc2)O1	/	/	/	118.1*	69.0*
CN(C)c1cccc(C(=O)NCC(c2ccco2)N(C)C)c1 (stereo not drawn)	1.5	9.8	15.2	28.9	40.3*
COc1ccc(N2CC(C(=O)OCC(=O)Nc3ccccc3C)CC2=O)cc1 (stereo not drawn)	0.0	-0.6	1.7	-5.6	-11.3
Cc1cccc(NC(=O)CCCn2c(=S)[nH]c3ccccc3c2=O)c1	-0.6	-2.9	7.6	-10.6	-5.6
CC(C)c1ccc(N=C2NN=C(c3cccs3)CS2)cc1	5.8	-2.9	-17.8	99.8*	/
O=C(Nc1ccc(S(=O)(=O)Nc2ccccc2)cc1)C1CC1	-1.4	-2.1	-1.1	-4.9	/
COc1ccc(N/C=C/C(=O)c2ccc3c(c2)OCO3)cc1OC	/	/	/	73.2	/
S=c1[nH]nc(-c2ccncc2)n1/N=C/c1cn(-c2ccccc2)nc1-c1ccccc1	-3.8	36.7*	5.0	/	/
Cn1c2ccccc2c(=O)c2ccc(-c3ccc4c(c3)OCO4)cc21	1.2	41.2*	-8.7	84.2*	49.0*
Fc1cccc(CSc2ccc(-c3ccco3)nn2)c1	/	30.3*	/	38.0	65.6*
CC(C)(C)NC(=O)C(=O)N/N=C/c1cccs1	/	21.8	/	/	45.6*
O=C(/C=C/NNC(=O)c1ccccc1O)c1ccccc1	-9.3	-0.1	-0.6	0.3	61.1*
CN(C)/C=C(\C#N)C(=O)Nc1ccc(F)c(Cl)c1	-0.7	36.5*	14.8	/	/
c1ccc(CCn2nnc3ccccc32)cc1	11.4	54.1*	6.4	97.8*	31.2
CCOc1ccc2nc(N3CCOCC3)nc(C)c2c1	/	/	/	98.8*	33.7
C[C@@H]1CCCCO[C@@H](CN(C)S(=O)(=O)c2cn(C)cn2)[C@H](C)CN([C@H](C)CO)C(=O)c2cc(NC(=O)Nc3ccc4c(c3)OCO4)ccc2O1	6.6	/	0.3	/	60.2*
CCOC(=O)Nc1ccc2c(c1)Cc1cc([N+](=O)[O-])ccc1-2	-0.4	-0.6	-16.1	77.3	74.6*
COc1ccc2c3c(n(C)c2c1)[C@H](CO)NCC31CCN(Cc2ccccc2F)CC1	12.9	/	-1.2	/	/
Cn1c(CN2CCCCC2)nc2cc(NC(=O)c3ccc(Cl)cc3)ccc21	/	/	/	-3.2	?
Cc1nc2ccccn2c1-c1ccnn1S(=O)(=O)c1ccc(F)cc1	2.1	-0.9	-18.2	-13.2	-31.3
C[C@@H]1CN([C@H](C)CO)S(=O)(=O)c2ccc(C#Cc3cccc(F)c3)cc2O[C@@H]1CN(C)S(=O)(=O)c1ccccc1F	-2.3	/	-0.8	/	3.7
Cc1ccc(NCCC(=O)c2ccc(Cl)cc2)cc1C	/	3.6	/	17.4	28.5
